Most compounds without a hit are left out; they make up all but 10% or so of the library.
KB-V1 cytotox: kills drug-selected multidrug resistant KB-V1 cells; AID 1347076; 3.4% of 400,000 active; KB-V1 MDR cells viability, CellTiter-Glo, 72 h; Potency, µM (series often up to 46.1 µM), actives largely listed as cytotoxic; further: on the % scale 0 is the no-effect control and ±100 the full control effect; nearly all actives have a fitted effect of over 60% in size
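KB-V1 cells (P-gp-expressing MDR subline of KB-3-1) in phenol-red-free DMEM with 10% FBS were exposed to library compounds over a concentration series for 72 h at 37 degrees C. Viability read by CellTiter-Glo luminescence; concentration-effect curves fitted after normalization.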
Gal4-VP16 FLuc: Gal4-VP16 reporter inhibition counter-screen. AID 2546. Drosophila S2 Gal4-VP16 UAS-luciferase, luminescence, 20 h. Potency, µM (highest dose often 53.6 µM), for the others: at the highest dose activity, negative = inhibition, hits mostly inhibitors. 3.5% of 310,000 active;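 further: Gal4-VP16 expression switched on by copper sulfate through the metallothionein promoter; on the % scale 0 is the no-effect control and ±100 the full control effect; nearly all actives have a fitted effect of over 50% in size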
RORg inh: inhibitors of mouse ROR gamma transcriptional activity. AID 2551. P51450. Potency, µM (highest dose often 53.6 µM), inactives show at the highest dose activity change, negative = inhibition, usual class: inhibitors. Drosophila S2 Gal4-RORgamma UAS-luciferase reporter, 20 h. 5.4% of 310,000 active; further: on the % scale 0 is the no-effect control and ±100 the full control effect; nearly all actives have a fitted effect of over 60% in size
Target sequence (P51450 whole entry, looked up, the tested form may be a part): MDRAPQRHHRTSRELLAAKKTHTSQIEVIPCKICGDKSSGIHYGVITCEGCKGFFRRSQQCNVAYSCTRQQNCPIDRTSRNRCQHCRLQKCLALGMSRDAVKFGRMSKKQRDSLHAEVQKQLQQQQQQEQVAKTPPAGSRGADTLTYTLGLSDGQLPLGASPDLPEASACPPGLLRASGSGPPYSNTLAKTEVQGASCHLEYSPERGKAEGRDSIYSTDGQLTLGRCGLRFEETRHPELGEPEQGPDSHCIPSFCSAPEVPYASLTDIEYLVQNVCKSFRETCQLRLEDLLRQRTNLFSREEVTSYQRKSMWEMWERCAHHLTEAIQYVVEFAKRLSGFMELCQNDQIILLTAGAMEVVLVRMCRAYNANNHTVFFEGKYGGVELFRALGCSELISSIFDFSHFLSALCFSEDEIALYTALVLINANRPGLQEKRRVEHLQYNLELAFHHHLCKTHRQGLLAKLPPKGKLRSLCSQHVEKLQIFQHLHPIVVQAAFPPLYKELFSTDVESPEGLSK
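Using a luciferase readout, inhibitors were identified by reduced reporter activity in Drosophila cells coexpressing a copper-inducible Gal4–ROR gamma fusion and UAS-driven Photinus luciferase, incubated 20 hr after 700 uM copper sulfate.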
MCF10A rerep: induces DNA re-replication in MCF 10a normal breast cells. Potency, µM (top dose mostly 46.1 µM), for inactives: at the top dose activity, positive = re-replication, actives largely listed as activators. 2.9% of 350,000 active. MCF 10A DNA re-replication, Hoechst nuclear intensity, 48 h; further: % of control where 0% means no effect; nearly all actives have a fitted effect of over 50% in size
KB-3-1 tox: kills parental KB-3-1 adenocarcinoma cells | KB-3-1 viability, CellTiter-Glo ATP luminescence, 72 h | Potency, µM (doses to about 46.1 µM), hits mostly cytotoxic | 1.4% of 400,000 active; further: on the % scale 0 is the no-effect control and ±100 the full control effect; nearly all actives have a fitted effect of over 60% in size
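Luminescent ATP read-out (CellTiter-Glo) measures survival of drug-naive KB-3-1 cells after 72 h compound exposure at 37 °C. Titration series was screened from lowest to highest concentration, with DMSO vehicle plates as background controls.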
SW480 rereplic: induces DNA re-replication in SW480 colon adenocarcinoma cells; SW480 DNA re-replication, Hoechst DNA content imaging, 48 h; Potency, µM (doses to about 46.1 µM), for the others: at the top dose re-replication activation, actives largely listed as activators; 1.8% of 340,000 active; further: % of control where 0% means no effect; nearly all actives have a fitted effect of over 55% in size
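Cells (250 per well) received 23 nL compound or DMSO by pin tool and were kept 48 hr at 37 C, 5% CO2. Nuclei were then stained with Hoechst for 40 min and scanned for DNA content.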
The depositor's hits bear a star; i = inactive; ? = inconclusive; / = not tested or not shown; [ ] = dose if it differs, or a comment. The call rests on the fitted dose curve; in most records, active means well fitted curve in the direction sought with a large enough effect; inconclusive means small, poorly fitted or top-dose-only effect, or another doubt; inactive means no such curve, though single readings can be large; an effect the other way counts as inactive or inconclusive. Potency means the concentration at half of the fitted maximal effect.

SMILES	KB-V1 cytotox	Gal4-VP16 FLuc	RORg inh	MCF10A rerep	KB-3-1 tox	SW480 rereplic
Cc1ccc2nc(SCC(=O)Nc3cc([N+](=O)[O-])ccc3F)[nH]c2c1	21µM*	-9%	-2%	?	i	-3%
CC(=O)N(Cc1ccc(F)cc1)C1=C(NCCc2ccccc2)C(=O)c2ccccc2C1=O	?	?	0%	?	8.2µM*	6.3µM*
Cc1nn(-c2ccccc2)c(Cl)c1/C=C1\SC(=S)N(CCCCCC(=O)O)C1=O	i	-2%	-6%	12µM*	i	-2%
Cc1ccc(NC(=O)c2cc(C(=O)c3cc(Cl)ccc3O)cn(-c3ccc(C)cc3)c2=O)cc1	18µM*	-16%	?	11%	?	16%
Cc1cc2c(c(C)c1Cl)C(c1ccc3c(c1)OCO3)CC(O)(c1ccccc1)O2 (stereo unspecified)	/	?	46%	/	/	/
CCc1ccc(C(=O)c2cn(Cc3ccccc3)c3cc(OC)c(OC)cc3c2=O)cc1	i	/	/	/	i	/
COc1ccccc1NC(=O)/C(C#N)=C/C=C/c1ccco1	?	-13%	-43%	8.2µM*	1.5µM*	0.92µM*
CC(C)CCn1c(=O)c2cccnc2n(CC(=O)Nc2ccc(F)cc2)c1=O	i	/	/	/	i	/
O=C(Nc1ccc(Cc2nc3ccccc3s2)cc1)c1ccncc1	7.3µM*	-22%	?	?	16µM*	0%
Cc1cc(C(=O)Nc2cccc(C(=O)O)c2)oc1C	i	?	6.3µM*	-13%	i	-9%
CCOc1ccc(-c2n[nH]c(C)c2Oc2ccccc2OC)c(O)c1	i	2.5µM*	2.2µM*	?	?	-2%
COC(=O)c1ccc2c(=O)n(CCCCCC(=O)NCCc3ccc(Cl)cc3)c(=O)[nH]c2c1	i	/	/	/	i	/
Clc1ccccc1CSc1nnc(-c2ccncc2)o1	i	-7%	-2%	8%	i	2%
C/C(=C\C(=O)c1ccc(Cl)cc1Cl)N(C)C	i	?	16µM*	0%	i	-7%
Clc1cccc(-c2ccc(C=Nc3ccc(N4CCOCC4)cc3)o2)c1Cl	i	-12%	-11%	21µM*	i	?
O=C1C=CC(O)(c2cc(=O)c3c(O)cc(O)cc3o2)C=C1	5.8µM*	2.8µM*	3.2µM*	1.5µM*	?	4.1µM*
Cc1ccc(-n2ncc3c(Nc4cccc(C)c4C)ncnc32)cc1	i	/	/	/	i	/
CCCCNC(=S)NNC(=O)C12CC3CC(CC(C3)C1)C2	i	?	14µM*	15%	i	-1%
Cc1cccc(NC2=CC(c3cccc(Br)c3)N(c3cccc(C)c3)C2=O)c1 (stereo unspecified)	i	/	/	/	i	/
Cc1c(C(=O)OC2CCCC2)[nH]c2c1C(=O)CC(c1ccc(C(C)(C)C)cc1)C2 (stereo unspecified)	i	/	/	/	i	/
CNC(=O)C(=O)NCC1CCCN1S(=O)(=O)c1cccs1 (stereo unspecified)	i	/	/	7%	i	23µM*
CC1CCN(C2=C(NS(=O)(=O)c3ccccc3)C(=O)c3ccccc3C2=O)CC1	i	5%	-3%	?	i	-12%
Cc1cc(-c2ccccc2)nc2oc(C(=O)NN)c(N)c12	i	15%	-27%	?	i	?
CCOC(=O)[C@@H]1[C@H]2COc3cc(OC)ccc3[C@@H]2N2C(=O)N(c3ccc(Cl)cc3)C(=O)[C@@]12C	i	?	8.9µM*	5%	i	?
COc1ccc(OC)c(NC(=O)Cn2cc(C(=O)c3ccco3)c3ccccc32)c1	23µM*	2%	?	4%	i	-2%
SMILES	KB-V1 cytotox	Gal4-VP16 FLuc	RORg inh	MCF10A rerep	KB-3-1 tox	SW480 rereplic
COc1ccccc1/C=C1\SC(=S)N(CCC(=O)Nc2cccc(O)c2)C1=O	i	/	/	10µM*	i	-24%
CCn1ncc(CN2CCCC(C(=O)c3cccc(OC(C)C)c3)C2)c1C (stereo unspecified)	i	-10%	14%	23µM*	i	0%
COc1cc2c(NC3CCN(C)CC3)nc(N3CCCN(C)CC3)nc2cc1OCC1CCNCC1	?	/	/	/	i	/
Cc1ccc(S(=O)(=O)N2CCCCC2CCNC(=O)C(=O)NCc2ccncc2)cc1 (stereo unspecified)	?	/	/	7%	i	-4%
Cc1c2cnn(CC(=O)NCCc3ccccc3)c(=O)c2c(C)n1Cc1ccccc1	i	/	/	/	i	/
COc1ccccc1N=c1scc(-c2ccc3c(c2)NC(=O)CO3)n1CC1CCCO1 (stereo unspecified)	i	-6%	20%	?	i	4%
COc1cc(SC)ccc1C(=O)Nc1ccon1	i	10%	57%	-1%	i	-2%
CCOC(=O)N1CCC(NC(=O)c2cc3sccc3n2CC)CC1	23µM*	-1%	32%	?	i	-7%
Brc1ccc2oc3c(N4CCOCC4)ncnc3c2c1	16µM*	-9%	31%	12%	i	-4%
CSc1cccc(NC(=O)/C=C/c2ccc(Cl)cc2)c1	15µM*	?	?	16%	?	0%
Cc1ccc(CNc2nc3cc(-c4ccccc4C)sc3c(=O)n2C)c(C)c1	i	/	/	/	?	/
CCCCOc1cccc(C(=O)N(Cc2ccc(N(C)C)cc2)C2CCS(=O)(=O)C2)c1 (stereo unspecified)	i	/	/	/	i	/
O=S(=O)(CCc1ccccc1)c1nnnn1C1CCCCC1	/	4%	-2%	/	/	/
CCNc1nc(SC(C)C(=O)OC)nc(N(C)C)n1 (stereo unspecified)	i	3%	34%	2%	i	-5%
O=C1NC(=S)N/C1=C/c1cc([N+](=O)[O-])ccc1O	i	2%	-18%	27%	i	10µM*
O=C(COC(=O)c1c2c(nc3ccccc13)CCCC2)c1cccs1	i	-1%	43%	-7%	i	3%
Cc1nn(-c2ccccc2)c(N2CCCC2)c1/C=N/NC(=S)Nc1ccccc1F	i	0.35µM*	0.35µM*	?	i	/
N#Cc1nc(Nc2cc(F)cc(F)c2)c2ncn(CC(F)F)c2n1	i	/	/	?	i	-5%
Cc1cccc(CNC(=O)Cn2ccc3cc(S(=O)(=O)N4CCC(C)CC4)ccc32)c1	i	/	/	/	i	/

Screening data deposited in PubChem BioAssay by National Center for Advancing Translational Sciences (NCATS).
